Reference: PubChem BioAssay AID1159580 (chemical genetic matrix, 2015)
Out of some 5,500 compounds screened, about 2,000 (36%) were called active. Not shown: some 18% with an inconclusive outcome. Cut-off read from the data, not from the text of the source: active = normalized growth mostly below about 0.91 (no sharp cut-off); inconclusive = no clear call, values can overlap the other calls; inactive = mostly above about 0.92. This is one part of the list.

Assay: chemical genetic growth profiling, strain panel (AID 1159580);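 note: tested at 20 µM; growth read once vehicle control cultures reached saturation at 30 °C; 1 = growth at the plate median or of vehicle wells; lower values mean less growth of the strain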
Conditions: S. cerevisiae deletion strains, growth OD

Measured: normalized growth

O=C1c2c(O)cc(O)cc2OC(c2ccc(O)c(O)c2)C1O (stereo unspecified)
inactive: locus YAL013W, strain DEP1, active compounds read low 1.03 | locus YAL040C, strain CLN3, active compounds read low 1.04 | locus YCL061C, strain MRC1 (second series), active compounds read low 0.999 | locus YDR150W, strain NUM1, active compounds read low 0.987 | locus YDR363W, strain ESC2, active compounds read low 1 | locus YER002W, strain NOP16, active compounds read low 0.998 | locus YMR307W, strain GAS1, active compounds read low 1.01 | locus YNL175C, strain NOP13, active compounds read low 0.99 | locus YNL197C, strain WHI3, active compounds read low 0.977 | locus YNL224C, strain SQS1, active compounds read low 0.993 | locus YOR083W, strain WHI5 (second series), active compounds read low 0.991
